Source: the supplement of paper PMC11417369
± gives the standard deviation of the averaged measurements. In all, about 25,000 sequences were measured (“ln(normalized median fluorescence intensity)”: median about 7.9, highest 2% from about 11 on). Only a selection was taken, and the highest values are over-represented in it overall.

The sequences below were run on PfAP2-I AP2 domain 3 (GST-tagged) (assay: gcPBM binding intensity (ln(normalized median fluorescence intensity)); higher = stronger DNA binding).
Method in brief: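 The highest Masliner-normalised natural-log median intensity across replicate spots of either probe orientation is reported as binding intensity. GST-tagged P. falciparum DNA-binding domains expressed in E. coli were applied for 1 h to an Agilent 4 × 180k array of primer-extended double-stranded 36-bp intergenic genomic probes plus negative controls, and bound protein was detected with Alexa488 anti-GST antibody and scanned at 488 nm.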

Sequence	gcPBM binding intensity (ln)
TGTCATGATACATACACACACATACACATACACATA [CACACA_site2135]	8.05 ± 0.42
GTTTATGTATTATTATGTACGTATCATAATATATAT [XGTACX_site2385]	8.28 ± 0.38
TATATATTTGTTCACACACACACAAAAAAAAAAAAA [CACACA_site2475]	8.08 ± 0.52
TTTATTTATTAATACACACACACACCCCCACAAAAT [CACACA_site240]	9.96 ± 0.2
TTATTTTTGTTCATAGTGCATAGAATTTATACATAT	9.91 ± 0.33
TTATATAAAGAATGTACACACAGAAATGCACCCACA [CACACA_site2282]	11 ± 0.57
CCCATGCATTTTTGCACACACATATATTTATAAATA [CACACA_site6785]	9.75 ± 0.17
ATATATATATATATTACACACTTTTTCTTTTTTTTT [CACACA_site2780]	9.41 ± 0.35
TAAGTTATATGTATATGTACTTATATATATATATAT [XGTACX_site5402]	9.16 ± 0.76
TGCAATTTAATATGAGTGCATATATTGAGAAAATAC	10.04 ± 0.035
GTCAATATTTAGATATGTACTAAGGAGTGCTATATA [XGTACX_site222]	10.2 ± 0.55
ATTATATACAAATAAAGTACATAAACAAATTCAGAA [XGTACX_site1187]	7.77 ± 0.47
AACAAAATAAAAAGTAATCTTATTTATTAAAATTTT [CACACA_negctrl_site419]	7.25 ± 0.43
TTACTTAATAGACACACACACAAAAAAAAAAAAAAA [CACACA_site6572]	8.12 ± 0.49
TTCCAAAAAGTTATTACACACATATGTGCACATATA [CACACA_site6465]	10 ± 0.4
TTATAAAATATTTATGCATGTGAAGAATATTATAAA [TGCATGCA_site1047]	8.42 ± 0.34
ATATATATATATGCATGTACATATATTTGTTATATC [XGTACX_site3197]	9.22 ± 0.27
AAAAAAAAAAAATTATGTACATATTATATATAATGG [XGTACX_site2885]	7.77 ± 0.45
TCTATAAAGTTCCATACATGCGCCATCATTTATATT [TGCATGCA_site195]	7.97 ± 0.79
TATAAGTTGATATATACACACATATATAAATATGTA [CACACA_site7526]	7.4 ± 0.4
ATTTTTGTTATTACATGTACCCATAATTATTATTAA [XGTACX_site3558]	8.58 ± 0.75
ATTTTTTTCTTAGGAGTGCACTTATATTTATTTTAT	10.8 ± 0.49
TATTATAATATATTTGTGCACATAATATCTCCGCTA [GTGCAC_site9799]	10.91 ± 0.049
AGTAGCAAATATTAAGTGCATATTATATAATGTGTA [GTGCAC_site9546]	9.04 ± 0.16

Sequence	gcPBM binding intensity (ln)
TTGGGTGCATATATTTGTACACATTATTTCTATTTT [XGTACX_site3688]	11.2 ± 0.85
ATTTATAAAATTAATGCACACATCAGCATTTATAAA [CACACA_site1025]	11.3 ± 0.79
TAAATATATTTCATGACATGCAACTTGTTTTTTTGT [TGCATGCA_site456]	7.63 ± 0.7
ACTTATATTATAAATTGTACAAATATTATATTTGGT [XGTACX_site1424]	7.76 ± 0.54
ATAAAGGAATTTTATACACACAACATATATATATAT [CACACA_site2861]	9.45 ± 0.6
TTTATATTATTATATCTTATTAATTATTTATCATTT [TGCATGCA_negctrl_site73]	7.28 ± 0.58
ATTGCCATTGTTAATGCATGTAACAATTCAGCTCAT [TGCATGCA_site56]	8 ± 0.83
TATATTTAGAGAGAGACACACAAAGGGACTTACACA [CACACA_site2545]	7.82 ± 0.71
AGTACATTTTTGTGTGTGCACTAATATTATATACTT [GTGCAC_site9568]	11.3 ± 0.62
TATTCCTATATAAAGACACACATATGTAACTACGAT [CACACA_site4139]	7.68 ± 0.59
AAAAAAAAAATACAGGTGCAATAAGAAAAAAATGGT	11.4 ± 0.57
CTATTATCGGTTCCTACACACAAATATATATGTCTA [CACACA_site3579]	8.1 ± 0.57
TTTATAGTTTTTAATAGTACACATATTTTTAAGTAT [XGTACX_site5498]	7.89 ± 0.2
TATATATGCATATACATACACACATAACACATACGT [CACACA_site3833]	8.24 ± 0.39
AAATATATATATAGTTGTACATATATCGTATATATT [XGTACX_site7867]	7.57 ± 0.45
TAGAATGTATGTAGTGCACACCTCTATAATATATTA [CACACA_site1873]	11.3 ± 0.6
AATGACATTCTTACACGTACAAAATAAAAAATAAAA [XGTACX_site6932]	7.89 ± 0.59
AAAAAAAATTATGAAGTGCATTAGTGAATTTGATTG	10.9 ± 0.3
TAAAAGAAATAAGGTGCACACATATACATATATATA [CACACA_site8037]	10.19 ± 0.071
TTGTTCTATATATATGCATGCACGTATGTTAAATTA [TGCATGCA_site659]	11.3 ± 0.23
ATAATAAAATAAATCACACATAATATAATGTAATAT [CACACA_site6144]	7.54 ± 0.54
AAAAGAAAATATATGTGTACTAAAATATATATATAT [XGTACX_site3817]	9.455 ± 0.021
TATTAATAATTAAGTTGTACATTAATTAATATACTG [XGTACX_site6994]	7.46 ± 0.41
GAATGAATGATAAATTTTTTTTTCTTTTTTTTTTTG [CACACA_negctrl_site333]	7.09 ± 0.59

Sequence	gcPBM binding intensity (ln)
AAATACTTAACATTGGTGCATATTTGTAAAATTATT [GTGCAC_site9515]	10.3 ± 0.55
ATACTTTTAATATGCACATGCAAATATGAAATATCG [TGCATGCA_site603]	9.22 ± 0.39
GTATATATTAAAAAAAAAAAAAAAAAATTAAAATTA [CACACA_negctrl_site572]	7.14 ± 0.33
ATAAAAAAATTAAATACATGCACATATACACATACA [TGCATGCA_site129]	8.17 ± 0.38
TAAATTTTAATATGCACACAAAATGTTATATTAAAA [CACACA_site4366]	9.13 ± 0.35
ACACCTATAAATTAAGTGCATTTTTTTTGATGTTAT	9.45 ± 0.46
TTTTTTTTTTTTTTGGTGCACATAGAAATTCTAAAA [GTGCAC_site9809]	10.9 ± 0.6
AAAATTTAATATAATGCACACATAAAAAAAAAATCA [CACACA_site7882]	11.2 ± 0.76
ATATATTTTTATGTAGTGCATTTAAATAATAAATGC	10.7 ± 0.55
AATAGTAAAAATCACTGTACGTTTATTTTTAAAATG [XGTACX_site1035]	7.79 ± 0.28
AACTCATAGGAGTGTGCACACAAAAAATTAAAAAAA [CACACA_site8996]	9.52 ± 0.42
AAAAAATTAACGAGTGCACACATATTTAGATAAAAT [CACACA_site8958]	9.86 ± 0.18
TTTTAAAGAAAATATTTTATCATTATTTTTTGTACT [CACACA_negctrl_site1648]	7.41 ± 0.57
TAATTATAATAATAACGTACATATATAAAATGGTGA [XGTACX_site8434]	8.04 ± 0.34
AATCATAAACATTATGCACACAAAAATAAAAAAAAA [CACACA_site8289]	9.81 ± 0.11
AATATTCAATATAAAGTGCATTATTGTGGACCTAAT	11.3 ± 0.65
TATAAGTAGATAAGGGTGCACAATATAAATATATAG	11.55 ± 0.021
TGTTCTATTCTATTATTATTTACAAATTATAAATAA [GTGCAC_negctrl_site232]	7.89 ± 0.37
ACCAATAATATACATACACACATAAAGGTTTATATA [CACACA_site315]	7.95 ± 0.44
AAATAAAATAATAAAACATGCAAAAATAATGATTTA [TGCATGCA_site415]	7.71 ± 0.76
ATATTCCTACATACAACACACGACGTTCTCATAAGA [CACACA_site231]	8.06 ± 0.66
ATATATATATATTACACACACACAAAAAAAATAAAG [CACACA_site118]	9.07 ± 0.18
AATTTATTAAAAAAATGTACTTATTTTTTTGTATAA [XGTACX_site5844]	7.61 ± 0.11
AAAATTTAATATAATGCACACATAAAAAAAAATTCA [CACACA_site8640]	10.9 ± 0.92

Sequence	gcPBM binding intensity (ln)
ATTATTATAGATATAACACACATAATTACATACTTA [CACACA_site6837]	7.97 ± 0.14
ACGCAATATTAACAAGTGCATTATAACACATAACAT	11.3 ± 0.61
AAATTTGGCAAACACACACACACACCCACAGAGACA [CACACA_site4490]	8.305 ± 0.021
ATATTTATAAATTGCACACAAATAATAACATTATAT [CACACA_site5322]	8.68 ± 0.13
TATGATGATGAATAACGTACAAAAAAATTAATCACC [XGTACX_site6794]	8.16 ± 0.49
TTTTTAAAATATTTAACACACAATTTTAATGCATAA [CACACA_site6036]	8.8 ± 0.11
ATGTAGATATATATATGTACTAATTAGTAGTTTACG [XGTACX_site6275]	8 ± 0.41
TTGTTTTTGTTCTTGGGTACTTAAATTATAAATGAT [XGTACX_site113]	8.07 ± 0.45
ATATATATATTAAAGGTGCACAAATAAATATATACA [GTGCAC_site9532]	11.54 ± 0.035
AAAGAATTATATAAGGTGCACGAATGTTTCTTTAAT	10.96 ± 0.035
TTTATTCCAGTATTCACACACGAATAACCACATAAC [CACACA_site5104]	7.93 ± 0.42
ATATATATATATGAAAGTACACATCTATTTTTTCTT [XGTACX_site6059]	9.29 ± 0.18
TAAATTTATGGACACACACACATATATATATATATA [CACACA_site4620]	9.45 ± 0.35
TTTGAAATAAATAATGCACACTCTACATATATACGT [CACACA_site2244]	11.1 ± 0.61
TATATATATATTTTTTGTACATATTATATAATATAC [XGTACX_site5187]	9.025 ± 0.064
CATATATATTTTATATGTACATATATATTTTATATA [XGTACX_site8665]	7.59 ± 0.15
AATAAATATAAAAATGCACACACACTAATAAAAAAA [CACACA_site8201]	8.67 ± 0.52
AAAAAAAAAAAAAAGGTGCAAATAAATTAACCTTAT	11.4 ± 0.44
CATATATATCGTAATGCACACATGTAATTTCATAAT [CACACA_site811]	11 ± 0.92
ATTCTTAAAAAATAAGTGCAAAATAATTAAATAAAT	10.23 ± 0.014
TTGTATTCATATGGTTGTACATATTAAAAGTTCTAA [XGTACX_site7255]	7.73 ± 0.31
